Test results: the supplement of paper PMC11219838
Values without a mark were called inactive.

What was measured:
Conditions in all cases: 60 µM; 5 days; temperature: 20 °C
Meloidogyne hapla J2 = test: proportion of mobile M. hapla J2 relative to DMSO control (fraction of DMSO control); higher = more viable, less nematicidal, active = 0.7 or less
Method in brief: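 About 25 M. hapla J2 were placed in each well of a 96-well plate in distilled water, and compound was pinned in to a final 60 µM with 0.6% v/v DMSO. The sealed plates were shaken at 200 rpm at 20 °C for 5 days, after which 2 µL of 1 M NaOH went into each well. Mobility was then scored under the microscope and divided by the mean value from DMSO-only wells on the same plate. Each plate held eight such DMSO wells, and two biological replicates were averaged.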

[1] = test system: Caenorhabditis elegans dauer (daf-2(e1370)); test: proportion of mobile C. elegans dauer larvae relative to DMSO control (fraction of DMSO control); higher = more viable, less nematicidal, active = 0.63 or less; extreme values may be limits of the assay
Method in brief: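 The proportion of mobile worms, relative to DMSO wells, was scored by dissection microscope and averaged over two biological replicates. Worms were C. elegans dauers, about 20 per well in liquid NGM in 96-well plates, generated from synchronized larvae on MYOB plates with E. coli OP50 at 25 °C for 48 h. They were treated with compound pinned to 60 µM final (0.6% v/v DMSO) and kept in sealed plates shaken at 200 rpm for 5 days at 20 °C.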

Ditylenchus dipsaci = test: proportion of mobile D. dipsaci (mixed stage) relative to DMSO control (fraction of DMSO control); higher = more viable, less nematicidal, active = 0.86 or less; extreme values may be limits of the assay
Method in brief: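 Ditylenchus dipsaci nematodes were cultured on pea plants in Gamborg B-5 agar, then extracted into water through a filter funnel, and roughly 20 worms in distilled water were placed in each well of a 96-well plate. Compound was pinned in to a final concentration of 60 µM (0.6% v/v DMSO), and the sealed plates were shaken at 200 rpm for 5 days at 20 °C. Mobile worms were counted under the microscope after 2 µL of 1 M NaOH was added. Mobility is given relative to DMSO controls as the mean of two biological replicates.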

| Structure (SMILES) | proportion of mobile M. hapla J2 (Meloidogyne hapla J2) | proportion of mobile C. elegans dauer larvae [1] | proportion of mobile D. dipsaci (Ditylenchus dipsaci) |
| --- | --- | --- | --- |
| Cc1ccc(C(=O)CSc2nnc(-c3ccccc3)o2)cc1 | 0.968 | 1 | 1 |
| Clc1cc(Cl)c(OCc2nc(-c3ccncc3)no2)cc1Cl | 0.713 | 1 | 1 |
| c1ccc(COc2cccc(-c3nc(-c4cccnc4)no3)c2)cc1 | 0.854 | 1 | 1 |
| Cc1nnc(CSc2nnc(-c3ccc(Cl)cc3)o2)o1 | 0.926 | 1 | 1 |
| Clc1ccccc1-c1noc(-c2cccnc2)n1 | 0.883 | 1 | 1 |
| CCOc1nc(-c2ccc(C)cc2)ccc1-c1noc(CC)n1 | 0.667 (active) | 1 | 1 |
| CCOc1cc(-c2noc(-c3ccncc3)n2)ccc1OC | 0.745 | 1 | 1 |
| Cc1ccc(CSc2nnc(-c3ccco3)o2)c(C)c1 | 0.687 (active) | 1 | 1 |
| COc1cccc(NC(=O)CSc2nnc(-c3ccc(Br)cc3)o2)c1 | 0.966 | 1 | 1 |
| Cc1cc(OCc2nc(-c3ccccc3)no2)cc(C)c1Cl | 1.05 | 1 | 1 |
| O=C(CSc1nnc(-c2ccccc2)o1)Nc1ccc(F)cc1F | 1.03 | 1 | 1 |
| Brc1ccccc1-c1nc(-c2ccncc2)no1 | 0.995 | 0.274 (active) | 1 |
| CC(C)C(=O)Nc1ccccc1-c1nc(-c2ccccc2)no1 | 0.957 | 1 | 1 |
| CCNC(=O)c1ccccc1-c1nc(-c2ccc(F)cc2)no1 | 0.998 | 1 | 1 |
| COc1ccccc1NC(=O)CSc1nnc(-c2ccc(Cl)cc2)o1 | 0.902 | 1 | 1 |
| Clc1ccc(-c2nc(-c3ccccc3Br)no2)cc1 | 0.984 | 1 | 1 |
| Cc1ccc(-c2nc(C3CCCCC3)no2)cc1 | 1.01 | 1 | 1 |
| O=C(CSc1nnc(-c2ccco2)o1)c1ccc(Br)cc1 | 0.997 | 1 | 1 |
| O=C(CSc1nnc(-c2ccccc2)o1)NC1CC2CCC1C2 (configuration not stated) | 0.795 | 1 | 1 |
| Clc1ccc(SCc2nc(-c3ccccc3)no2)cc1 | 0.783 | 0.59 (active) | 1 |
| CC(=O)Nc1ccc(C(=O)CSc2nnc(-c3cccc(Br)c3)o2)cc1 | 1.01 | 1 | 1 |
| c1ccc(-c2nnc(SCc3cccnc3)o2)cc1 | 0.92 | 1 | 0.75 (active) |
| Cc1ccc(-c2nnc(SCC(=O)Nc3cc(C)ccc3C)o2)cc1 | 0.982 | 1 | 1 |
| N#Cc1ccccc1CSc1nnc(-c2ccncc2)o1 | 0.826 | 1 | 1 |
| COC(=O)c1ccc(NC(=O)CSc2nnc(-c3ccc(Cl)cc3Cl)o2)cc1 | 0.929 | 1 | 1 |
| CN(C)C(=O)c1ccccc1-c1nc(-c2ccc(Cl)cc2)no1 | 0.963 | 1 | 1 |
| Cc1ccc(SCc2nc(-c3ccc(C)cc3)no2)cc1 | 0.854 | 1 | 1 |

| Structure (SMILES) | proportion of mobile M. hapla J2 (Meloidogyne hapla J2) | proportion of mobile C. elegans dauer larvae [1] | proportion of mobile D. dipsaci (Ditylenchus dipsaci) |
| --- | --- | --- | --- |
| Cc1ccc(-c2nc(-c3ccccc3)no2)cc1C | 0.884 | 1 | 1 |
| Fc1ccc(-c2noc(-c3ccc(F)cc3)n2)cc1 | 1.01 |  | 1 |
| CCOc1cc(C#N)ccc1OCc1nc(-c2cccs2)no1 | 1.07 |  | 1 |
| Cc1ccc(-c2noc(COc3ccccc3C)n2)cc1 | 1.01 |  | 1 |
| COc1nc(C)ccc1-c1noc(-c2ccccc2Cl)n1 | 1.02 |  | 1 |
| Cc1ccc(-c2noc(-c3ccccc3OCC(N)=O)n2)cc1 | 1.04 |  | 1 |
| Ic1ccc(CSc2nnc(-c3ccccc3)o2)cc1 | 0.991 | 1 | 1 |
| Cc1cccc(-c2noc(-c3ccc4c(c3)OCO4)n2)c1 | 0.974 | 1 | 1 |
| Cc1cc(C)c(CSc2nnc(-c3ccccc3)o2)c(C)c1 | 0.962 |  | 1 |
| Cc1ccc(NC(=O)CSc2nnc(-c3ccncc3)o2)cc1Cl | 0.939 |  | 1 |
| CCn1c(SCc2nc(-c3cccs3)no2)nnc1-c1ccco1 | 0.813 |  | 1 |
| CC(=O)Nc1ccc(NC(=O)c2ccccc2-c2nc(-c3cccc(C)c3)no2)cc1 | 1.01 |  | 1 |
| COc1ccccc1OCc1nc(-c2ccc(Cl)cc2)no1 | 1.01 | 1 | 1 |
| COc1cccc(-c2noc(COc3cccc(C)c3)n2)c1 | 0.995 | 1 | 1 |
| COc1ccc(-c2noc(-c3ccccc3Cl)n2)cc1 | 0.885 |  | 1 |
| O=C(Nc1ccccc1-c1nc(-c2ccncc2)no1)c1cccc(Cl)c1 | 1.04 |  | 1 |
| Cc1cc(Cl)ccc1OCc1nc(-c2ccccc2)no1 | 1.02 |  | 1 |
| Cc1csc(NC(=O)CSc2nnc(-c3ccccc3Cl)o2)n1 | 0.849 |  | 1 |
| Cc1ccc(-c2nnc(SCC(=O)NCc3ccccc3)o2)cc1 | 1.04 | 1 | 1 |
| COc1ccccc1-c1nc(-c2ccccc2Cl)no1 | 0.899 |  | 1 |
| C=CCOc1ccc(-c2nc(-c3cccnc3)no2)cc1 | 0.965 |  | 0.5 (active) |
| CCc1nc(-c2ccc(-c3ccccc3)nc2OC)no1 | 0.99 |  | 1 |
| Cc1ccc(-c2nc(-c3ccccn3)no2)cc1C | 1.03 |  | 1 |
| COc1ccc(-c2nnc(SCC(=O)Nc3ccc(Cl)c(Br)c3)o2)cc1 | 0.933 |  | 1 |
| c1ccc(COc2cccc(-c3nc(-c4ccncc4)no3)c2)cc1 | 0.915 |  | 1 |
| Cc1cc(OCc2nc(-c3ccc(NC(=O)c4ccc5c(c4)OCO5)cc3)no2)ccc1Cl | 0.843 |  | 1 |
| Cc1ccccc1-c1nnc(SCc2ccccc2Cl)o1 | 0.863 |  | 1 |

| Structure (SMILES) | proportion of mobile M. hapla J2 (Meloidogyne hapla J2) | proportion of mobile C. elegans dauer larvae [1] | proportion of mobile D. dipsaci (Ditylenchus dipsaci) |
| --- | --- | --- | --- |
| O=C(CSc1nnc(-c2ccc(Cl)cc2)o1)NCc1ccccc1 | 0.901 | 1 | 1 |
| O=C(CSc1nnc(-c2ccccc2)o1)c1ccc(Br)cc1 | 0.966 |  | 1 |
| Cc1ccc(OCc2nc(-c3ccccc3)no2)cc1C | 1.1 | 1 | 1 |
| Clc1ccc(-c2nc(-c3ccc4c(c3)OCO4)no2)cc1 | 1.03 |  | 1 |
| COc1cccc(OCc2nc(-c3cccc(Br)c3)no2)c1 | 0.999 | 1 | 1 |
| COc1ccc(-c2noc(COc3ccc(Br)c(C)c3)n2)cc1 | 0.972 |  | 1 |
| CC(Oc1ccc(Br)cc1)c1nc(-c2ccncc2)no1 (configuration not stated) | 0.719 |  | 1 |
| CCOc1ccccc1-c1nc(-c2ccc(NC(=O)c3ccncc3)cc2)no1 | 0.977 |  | 1 |
| COc1ccc(NC(=O)c2ccccc2-c2nc(-c3ccccc3C)no2)cc1 | 0.81 | 1 | 1 |
| O=C(CSc1nnc(-c2cccc(Br)c2)o1)Nc1ccccn1 | 0.951 |  | 1 |
| Fc1cccc(-c2nc(-c3cccnc3)no2)c1 | 1.08 |  | 1 |
| Cc1ccc(-c2noc(-c3ccc(Br)cc3)n2)cc1 | 1.05 |  | 1 |
| COc1ccc(Cl)cc1-c1noc(-c2ccccc2)n1 | 1.02 |  | 1 |
| Cc1cc(OCc2nc(-c3ccncc3)no2)cc(C)c1Cl | 0.78 |  | 1 |
| COc1ccc(-c2noc(COc3ccc(Cl)cc3)n2)cc1 | 1.04 |  | 1 |
| O=C(c1ccccc1-c1nc(-c2ccccc2)no1)N1CCCCC1 | 1.06 |  | 1 |
| CC(C)(C)C(=O)CSc1nnc(-c2ccc(Cl)cc2Cl)o1 | 0.873 |  | 1 |
| Ic1ccc(CSc2nnc(-c3ccco3)o2)cc1 | 0.872 |  | 1 |
| COc1ccc(-c2nnc(SCC(=O)OCc3ccccc3)o2)cc1 | 0.953 |  | 1 |
| Clc1ccc(OCc2ccccc2)c(-c2nc(-c3cccnc3)no2)c1 | 1.01 |  | 0.917 |
| Cc1ccc(C)c(-c2nc(-c3cccnc3)no2)c1 | 1.06 |  | 1 |
| COc1ccccc1-c1nnc(SCC(=O)Nc2ccc(C)cc2)o1 | 1.03 |  | 0.885 |
| Fc1cccc(Cl)c1CSc1nnc(-c2ccccc2Cl)o1 | 0.988 |  | 1 |
| O=C(CSc1nnc(-c2ccco2)o1)Nc1cccc(C(F)(F)F)c1 | 0.879 |  | 1 |
| Cc1ccc(-c2noc(-c3ccc(-n4nncc4C)cc3)n2)cc1 | 0.978 |  | 1 |
| COc1ccc(-c2nnc(SCC(=O)Nc3ccc(Cl)cc3C)o2)cc1 | 0.709 |  | 1 |
